{"source": "ChEMBL document CHEMBL3988442", "about": "“University of Dundee, Small-Polar-MMV Screening Library” (2021)", "note": "The campaign covered roughly 48,000 compounds. About 13,000 (27%) showed an effect of 50% or more. This is one part of the list.", "data": [{"test_system": "Wolbachia pipientis", "test": "Anti-Wolbachia Cell-Based Screen", "format": "functional", "design": "scale not given: in the data most compounds retested in dose-response had high values", "conditions": "5 µM", "units": {"Percent Effect": "%"}, "values": [{"smiles": "Cc1nc2n(n1)CC(NCc1nc3ccccc3o1)CC2", "note": "(configuration not stated)", "Percent Effect": 12.54}, {"smiles": "CCOc1ncccc1CNCc1c(C(C)C)nn(C)c1N(C)C", "Percent Effect": 98.21}, {"smiles": "COc1ccc(OC)c(C(O)CNC(=O)Nc2ccc(F)cc2F)c1", "note": "(configuration not stated)", "Percent Effect": 81.01}, {"smiles": "CCCC(=O)N1CCN(CCN(C)C)c2nc(C)ccc2C1.O=C(O)C(F)(F)F.O=C(O)C(F)(F)F", "Percent Effect": -16.06}, {"smiles": "O=C(NCc1ccccc1CN1CCOCC1)c1ccc(Br)cc1F", "Percent Effect": -0.3449}, {"smiles": "O=C(NC[C@H]1OC[C@@H](NC2CCC2)[C@@H]1O)c1cccs1", "Percent Effect": 2.166}, {"smiles": "CN(CCCNc1cc(N2CCCC2CO)ncn1)S(C)(=O)=O", "note": "(configuration not stated)", "Percent Effect": -14.7}, {"smiles": "O=C1N[C@@H]2CCN(C(=O)C3CCCC3)[C@@H]2C(=O)N1c1ccc(F)cc1", "Percent Effect": -1.999}, {"smiles": "O=C(NCCc1ccccc1)N1CCCCC1C1OCCO1", "note": "(configuration not stated)", "Percent Effect": 1.192}, {"smiles": "COCCN(Cc1ccco1)Cc1nc(-c2ccc(C)c(F)c2)no1", "Percent Effect": -0.2442}, {"smiles": "O=C(CNCCn1cccn1)NCC1(c2ccccc2)CCCC1", "Percent Effect": 152.5}, {"smiles": "CC(C)(C)NC(=O)N1CCC(Oc2ccc(C(F)(F)F)cn2)CC1", "Percent Effect": 116.4}, {"smiles": "Cc1cc(C(=O)NC2CCN(c3ncccc3C#N)CC2)no1", "Percent Effect": -13.19}, {"smiles": "O=S(=O)(NCC1(O)CCOc2ccccc21)c1ccccc1F", "note": "(configuration not stated)", "Percent Effect": 0}, {"smiles": "Cn1cnc2c1CCN(Cc1nc(COc3ccc(F)cc3)no1)C2", "Percent Effect": 1.894}, {"smiles": "CNC(=O)c1cnc(/C=C/c2cc(OC)c(O)c(OC)c2)s1", "Percent Effect": -7.095}, {"smiles": "Cc1ccc2cc(C(=O)N3CCS(=O)(=O)CC3)[nH]c2c1", "Percent Effect": -4.814}, {"smiles": "CN(Cc1ccco1)C[C@H]1OC[C@@H]2CCN(Cc3cccnc3)C[C@@H]21.O=C(O)C(F)(F)F.O=C(O)C(F)(F)F.O=C(O)C(F)(F)F", "Percent Effect": 7.341}, {"smiles": "O=C(NC1CC1)C1CCc2nnc(C3CC3)n21", "note": "(configuration not stated)", "Percent Effect": 105.6}, {"smiles": "O=C(CCC1CCN(C(=O)c2cc[nH]c2)CC1)NCc1cccc(Cl)c1", "Percent Effect": 14.78}, {"smiles": "COCCN(C)c1cnn(C)c(=O)c1Br", "Percent Effect": 101.6}, {"smiles": "CCNC(=O)[C@@H]1C[C@H](N)CN1Cc1ccc(Sc2ccc(C)cc2)o1", "Percent Effect": 11.39}, {"smiles": "Cc1nn(C)c(Cl)c1C1CCCN1Cc1cn2ccsc2n1", "note": "(configuration not stated)", "Percent Effect": 41.71}, {"smiles": "O=C1CC(c2ccncc2)C2(CCN(C(=O)c3ccnnc3)CC2)N1", "note": "(configuration not stated)", "Percent Effect": 8.485}, {"smiles": "O=C(O)C(F)(F)F.O=C(O)C(F)(F)F.O=C(O)C(F)(F)F.O=C(O)c1c(-c2cncnc2)ncc2c1CCN(Cc1cccnc1)C2", "Percent Effect": 96.39}, {"smiles": "COCCN1C(=O)[C@H]2CC[C@@H]1CN(C(=O)Cc1c(F)cccc1Cl)C2", "Percent Effect": -1.329}, {"smiles": "COCC(=O)N1CC[C@@H](OCC2CC2)[C@@H]1Cc1cccnc1.O=C(O)C(F)(F)F", "Percent Effect": 1.513}, {"smiles": "COc1ccc(NC(=O)C2OC(c3cccs3)=NN2C(C)=O)cc1OC", "note": "(configuration not stated)", "Percent Effect": 133.2}, {"smiles": "Cc1nc(C)n(CC2CCCN(CCNC(=O)OC(C)(C)C)C2)n1", "note": "(configuration not stated)", "Percent Effect": -2.681}, {"smiles": "CCn1cc(S(=O)(=O)N2CCC(C3CCCCN(C)C3=O)CC2)c(C)n1", "note": "(configuration not stated)", "Percent Effect": 91.1}, {"smiles": "CN(C)C(=O)c1nc(CN2CC(Cc3ccccc3)CC2=O)no1", "note": "(configuration not stated)", "Percent Effect": 4.683}, {"smiles": "CC(=O)NCC(=O)NCC1Cn2nnc(-c3cccc(F)c3)c2CO1", "note": "(configuration not stated)", "Percent Effect": -8.609}, {"smiles": "CCN(CCCNC(=O)c1ccc(C)[nH]c1=O)S(C)(=O)=O", "Percent Effect": -16.03}, {"smiles": "O=C(CS(=O)(=O)CC1CCCCC1)NC1CCCCNC1=O", "note": "(configuration not stated)", "Percent Effect": -2.84}, {"smiles": "CCn1cnnc1CNC(=O)N1CCN(c2ccccc2O)CC1", "Percent Effect": 92.65}, {"smiles": "Cc1nc2cc(=O)[nH]n2c(C)c1CC(=O)Nc1cn[nH]c1", "Percent Effect": -20.81}, {"smiles": "Cc1cc2ncn(C[C@]3(O)CCCN4CCCC[C@@H]43)c2cc1C", "Percent Effect": 111.8}, {"smiles": "Cn1cc(-c2ncnc3c2CCN(CC2CCOC2)CC3)cn1.O=C(O)C(F)(F)F", "note": "(configuration not stated)", "Percent Effect": 97.72}, {"smiles": "CCn1nc(C)c(S(=O)(=O)Nc2cccc(C(=O)O)c2C)c1C", "Percent Effect": -0.6024}, {"smiles": "Cc1cc(C(=O)N2CCCC(N3CCNC3=O)C2)nn1C(C)(C)C", "note": "(configuration not stated)", "Percent Effect": -5.29}, {"smiles": "O=C(NC1CC1)c1nc2c(o1)CN(c1ncccn1)C2", "Percent Effect": -9.105}, {"smiles": "OC1(CN2CCC(Cc3ncccn3)CC2)CCOCC1", "Percent Effect": 87.8}, {"smiles": "CCNC(=O)NC(=O)CSC(C)c1c(F)cccc1F", "note": "(configuration not stated)", "Percent Effect": 4.576}, {"smiles": "COCC1CN(C(=O)c2ccccn2)Cc2nccn2C1", "note": "(configuration not stated)", "Percent Effect": 101.9}, {"smiles": "CCn1nc(C)cc1C(=O)OCCNC(=O)c1ccccc1", "Percent Effect": -11.83}, {"smiles": "CC(C)c1noc(CN2CCC(C3CCCCCN3S(C)(=O)=O)CC2)n1.Cl", "note": "(configuration not stated)", "Percent Effect": 5.236}, {"smiles": "Cc1n[nH]c(C)c1NC(=O)CN1CCCC1c1noc(C(C)C)n1", "note": "(configuration not stated)", "Percent Effect": 106.9}, {"smiles": "Cc1ccc(S(C)(=O)=O)cc1C(=O)NS(C)(=O)=O", "Percent Effect": -9.422}, {"smiles": "O=C1CN(CCCNC(=O)Nc2ccccn2)CCN1", "Percent Effect": 3.817}, {"smiles": "Cc1csc2c(=O)n(CCN3CCC(c4ccccc4)CC3)cnc12", "Percent Effect": 21.54}, {"smiles": "Cc1cnn(C2CN(C(C)c3nc(-c4ccccc4)no3)C2)c1", "note": "(configuration not stated)", "Percent Effect": -0.8523}, {"smiles": "Nc1cc(CCC2CN(Cc3ccc4c(c3)OCCO4)CCO2)ccn1", "note": "(configuration not stated)", "Percent Effect": 90.24}, {"smiles": "Cc1cncc(C(=O)N2CCC3(CC2)NC(=O)CC3c2ccccc2)c1.O=C(O)C(F)(F)F", "note": "(configuration not stated)", "Percent Effect": -43.74}, {"smiles": "CN1[C@H](CO)C[C@H](CNCc2ccc(Cl)c(F)c2)[C@@H]1c1ccccc1F", "Percent Effect": -19.47}, {"smiles": "CCCS(=O)(=O)NC(=O)c1cc(C)n(-c2ccccc2)n1", "Percent Effect": 6.254}, {"smiles": "CCc1ccc2nc(C)cc(C(=O)N[C@@H]3C[C@@H](CO)N(C)C3)c2c1", "Percent Effect": 90.46}, {"smiles": "CC(C)=CCN1CCc2onc(-c3ccc(F)c(F)c3)c2C1", "Percent Effect": -6.636}, {"smiles": "O=C(C1CCS(=O)(=O)C1)N1CCC(=Cc2cccc(F)c2)CC1", "note": "(configuration not stated)", "Percent Effect": 0.7274}, {"smiles": "CC(C)C(C(=O)N1CCC(Nc2cccnn2)CC1)n1cncn1", "note": "(configuration not stated)", "Percent Effect": 1.287}, {"smiles": "CC(Cn1cccn1)NC(=O)Nc1nnc(C2CC2)s1", "note": "(configuration not stated)", "Percent Effect": -3.463}, {"smiles": "Nc1nnc(CCNc2ncnc3c2CCN(C(=O)C2CC2)C3)s1", "Percent Effect": -2.758}, {"smiles": "CNc1nc(C)c(C(=O)N2CCCCC2CCc2ccc(O)cc2)s1", "note": "(configuration not stated)", "Percent Effect": -31.11}, {"smiles": "Fc1cccc(CN2CCN(Cc3cscn3)CC2)c1", "Percent Effect": -6.647}, {"smiles": "Cc1ccccc1CN1CCN(C(=O)CN2CCOC2=O)CC1", "Percent Effect": -7.914}, {"smiles": "O=S1(=O)CCCN1Cc1coc(-c2ccc(C(F)(F)F)cc2)n1", "Percent Effect": -8.069}, {"smiles": "CC(C)S(=O)(=O)N1CCCC(c2nccn2Cc2cccnc2)C1", "note": "(configuration not stated)", "Percent Effect": -1.301}, {"smiles": "CCOc1cccc(NC(=O)c2cc(C)on2)n1", "Percent Effect": 91.67}, {"smiles": "CC(C)(C)N1CCN(C(=O)c2cccnc2-n2cncn2)CC1", "Percent Effect": -9.982}, {"smiles": "O=C(C[S+]([O-])Cc1csc(C2CCCC2)n1)NC1CCCC1", "note": "(configuration not stated)", "Percent Effect": -2.557}, {"smiles": "CN(C)C(=O)N1CCN(C(=O)c2ccc(Cl)cc2)CC2(CNC(=O)C2)C1", "note": "(configuration not stated)", "Percent Effect": -1.625}, {"smiles": "CN1CCN(c2cc(N3CCCC3CO)ncn2)Cc2ccccc21", "note": "(configuration not stated)", "Percent Effect": 10.62}, {"smiles": "Cc1ccccc1CN1CC[C@H](c2nnc(-c3cncn3C)o2)C1", "Percent Effect": 0.6101}, {"smiles": "Cc1ccnc(OC[C@]23COC[C@H]2CN(C(=O)c2ncccn2)C3)n1", "Percent Effect": 94.44}, {"smiles": "O=C(Cc1ccsc1)N1C[C@@H]2OCCN(c3cnccn3)[C@@H]2C1.O=C(O)C(F)(F)F", "Percent Effect": 19.14}, {"smiles": "CN(C)C(=O)C(C)(C)c1ccc2c(c1)OCCO2", "Percent Effect": -10.01}, {"smiles": "CC(C)N1CC(C(=O)NCc2ccnc(-n3cccn3)c2)CC1=O", "note": "(configuration not stated)", "Percent Effect": -4.025}, {"smiles": "c1cnc(-c2nc(CN3CCCC(Cn4cncn4)C3)cs2)nc1", "note": "(configuration not stated)", "Percent Effect": 1.551}, {"smiles": "CCn1ccc(NC(=O)CCc2c(C)noc2C)n1", "Percent Effect": 94.65}, {"smiles": "CCn1ccnc1CN1CCN(CC(O)Cn2cccn2)CC1", "note": "(configuration not stated)", "Percent Effect": -2.692}, {"smiles": "Cc1ccc(N2CC[C@H]3O[C@@H](C(=O)N4CCCCO4)CC[C@H]32)nn1.O=C(O)C(F)(F)F", "Percent Effect": 113.9}, {"smiles": "CCOC(=O)C1(Cc2ccccc2-c2ccccc2OC)CCNCC1.Cl", "Percent Effect": 172.1}, {"smiles": "CCc1nc2ccccc2c(=O)n1CC1(O)CCN(S(C)(=O)=O)CC1.Cl", "Percent Effect": -5.087}, {"smiles": "O=C(NCCOc1ncc(Cl)cc1Cl)c1ccncc1F", "Percent Effect": -4.331}, {"smiles": "COCCn1cc(C(=O)N2CCCC2c2noc(C)n2)ccc1=O", "note": "(configuration not stated)", "Percent Effect": 10.03}, {"smiles": "CN(C)CCN1CCC2(CCN(C(=O)c3cccc(F)c3)CC2)C1=O.O=C(O)C(F)(F)F", "Percent Effect": 96.95}, {"smiles": "COCCn1cnc2ccc(NC(=O)C3CC3)cc2c1=O", "Percent Effect": 108.4}, {"smiles": "Cc1nn(C)c(C)c1C1CCCN1Cc1noc(C2CC2)n1", "note": "(configuration not stated)", "Percent Effect": 0.5745}, {"smiles": "CO[C@H]1CN(C(=O)c2ccc[nH]2)[C@@H]2COC[C@H]12", "Percent Effect": 98.6}, {"smiles": "Cc1ccccc1CSc1nc(N)cc(N2CCCC(C(N)=O)C2)n1", "note": "(configuration not stated)", "Percent Effect": -15}, {"smiles": "COc1cc(OC)c2c(=O)oc(CC(O)CC(C)=O)cc2c1", "note": "(configuration not stated)", "Percent Effect": 8.997}, {"smiles": "COc1ccc(CC(=O)NCCn2nc3ccccn3c2=O)cc1", "Percent Effect": 7.031}, {"smiles": "Cc1ccc(CNCC2CCCn3ccnc32)s1", "note": "(configuration not stated)", "Percent Effect": -4.636}, {"smiles": "Cc1nc(CNCC2CCCN2c2cccnn2)oc1C", "note": "(configuration not stated)", "Percent Effect": -10.17}, {"smiles": "CCSCCC(C)N(C)C(=O)c1ccc2nncn2c1", "note": "(configuration not stated)", "Percent Effect": 5.422}, {"smiles": "CCc1nc(C2CCCN(C(=O)c3cccc4cn[nH]c34)C2)no1", "note": "(configuration not stated)", "Percent Effect": -7.145}, {"smiles": "c1c(CN2CCCCC2)nc2n1CCN(CC1CC1)C2", "Percent Effect": 5.412}, {"smiles": "COCCO[C@H]1CCN(C(=O)c2ccsc2)[C@H]1Cc1ccncc1", "Percent Effect": -3.115}, {"smiles": "CC(CNC(=O)c1cccc(-n2cccn2)c1)Cn1ccnc1", "note": "(configuration not stated)", "Percent Effect": -7.057}, {"smiles": "CC(C)COCC1CN(C(=O)c2cscn2)Cc2ncn(C)c21.O=C(O)C(F)(F)F", "note": "(configuration not stated)", "Percent Effect": 123.8}, {"smiles": "CCc1nc(CC(=O)N2CCC(C(=O)N(CC)CC)CC2)cs1", "Percent Effect": 9.803}, {"smiles": "CNC(=O)C1(C)CN(c2nc(C)cc(C)n2)CCO1", "note": "(configuration not stated)", "Percent Effect": 133.8}, {"smiles": "Cc1n[nH]cc1CNC1(c2ccc(Br)cc2)CC1", "Percent Effect": -6.578}]}]}
